# Screening data from PubChem.
# PKD1 inh: PKD1 (human) kinase inhibition; inhibition, % (no concentration beside the values); Q15139; PKD1 kinase fluorescence polarization assay; AID 797; actives 0.056% (n = 200,000); in the data active means inhibition above about 50%
# L929 necroptosis: L929 zVAD cell death inhibition. L929 zVAD necroptosis rescue, ATP luminescence, 24 h; with zVAD 60 µM. viability rescue, % at 10 µM. actives 0.38% (n = 220,000). AID 1377;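 active means activation, scaled between plate controls, above about 75%, limit read from the data; inactive means activation under that limit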;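 further: 0% = zVAD with DMSO and 100% = DMSO alone without zVAD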
# PERK inhibitor: human PERK inhibition, primary cell-based screen | inhibition, % at 5.6 µM | CHO PERK-DD fusion, SEAP luminescence translation reporter | AID 1416 | actives 0.17% (n = 220,000) | Q9NZJ5;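 active means inhibition above the mean inhibition of all tested compounds plus 3 SD, set separately per screening campaign, cut at about 2.9% in these data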;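 further: PERK kinase domain activated by AP20187 dimerizer at 100 nM; 0% = DMSO with dimerizer and 100% = rapamycin at 8.4 µM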
# Target sequence (Q9NZJ5 whole entry, looked up, the tested form may be a part): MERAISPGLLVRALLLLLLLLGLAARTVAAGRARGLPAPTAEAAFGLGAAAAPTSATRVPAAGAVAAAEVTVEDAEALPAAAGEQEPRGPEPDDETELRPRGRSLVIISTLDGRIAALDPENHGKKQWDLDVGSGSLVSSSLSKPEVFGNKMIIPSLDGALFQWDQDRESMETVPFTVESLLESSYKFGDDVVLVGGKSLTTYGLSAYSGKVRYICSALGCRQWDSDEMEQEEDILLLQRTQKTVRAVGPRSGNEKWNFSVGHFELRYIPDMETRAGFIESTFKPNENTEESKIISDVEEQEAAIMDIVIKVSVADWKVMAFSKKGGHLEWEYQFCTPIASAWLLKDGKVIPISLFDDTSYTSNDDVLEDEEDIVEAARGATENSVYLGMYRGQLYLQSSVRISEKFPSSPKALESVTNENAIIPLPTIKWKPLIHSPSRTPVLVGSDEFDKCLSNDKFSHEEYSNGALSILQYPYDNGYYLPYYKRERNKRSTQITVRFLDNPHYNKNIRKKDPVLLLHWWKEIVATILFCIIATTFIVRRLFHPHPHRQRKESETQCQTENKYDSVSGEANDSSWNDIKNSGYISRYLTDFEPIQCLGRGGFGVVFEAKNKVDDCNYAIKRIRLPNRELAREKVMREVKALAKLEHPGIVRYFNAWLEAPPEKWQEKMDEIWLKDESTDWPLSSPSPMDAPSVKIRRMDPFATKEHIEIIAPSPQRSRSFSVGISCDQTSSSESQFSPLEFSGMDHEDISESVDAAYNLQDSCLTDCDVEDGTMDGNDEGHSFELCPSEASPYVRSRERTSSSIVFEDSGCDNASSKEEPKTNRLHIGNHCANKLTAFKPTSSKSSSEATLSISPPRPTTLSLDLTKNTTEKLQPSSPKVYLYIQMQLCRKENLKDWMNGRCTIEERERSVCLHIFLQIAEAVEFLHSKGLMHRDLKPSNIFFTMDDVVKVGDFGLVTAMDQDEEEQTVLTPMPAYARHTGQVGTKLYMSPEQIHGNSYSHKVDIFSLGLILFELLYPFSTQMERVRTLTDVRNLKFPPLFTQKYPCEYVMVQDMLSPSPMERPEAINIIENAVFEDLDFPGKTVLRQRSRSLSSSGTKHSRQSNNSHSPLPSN
# TNF necrop inh: inhibitors of TNF-alpha induced necroptosis in Jurkat FADD-/- cells; activation (protection from cell death), % at 10 µM; Jurkat FADD-/- TNF necroptosis rescue, ATP luminescence, 24 h; 0 = TNF only, 100 = no-TNF cells; AID 463075; actives 0.068% (n = 220,000);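 active means activation, meaning protection from cell death, of at least 50% relative to plate controls; inactive means activation below 50%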;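 further: necroptosis triggered by 40 ng/mL TNF-alpha added together with compound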
# Redox H2O2 prof: compounds producing H2O2 with reducing agent – biochemical, NIH compound library profiling, artefact control for MLSCN library redox annotation, primary screen; DTT-dependent redox cycling H2O2, phenol red/HRP absorbance; 100% = 100 µM peroxide control, 0% = buffer; actives 0.03% (n = 200,000); activation, % at 10 µM; AID 878;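 active means activation of at least 50% relative to the plate's high and low controls in the primary single-dose screen; inactive means activation below 50%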;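 further: compound incubated with DTT at 0.8 mM final as the reducing agent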
# WT yeast gro inh: growth inhibition of WT yeast, mitochondrial fusion screen; inhibition, % at 10 µM; actives 2.1% (n = 190,000); mitochondrial fusion phenotypic screen, WT strain; in the data active means inhibition above about 58%; tested in S. cerevisiae
# * = called active by the depositor; x = no result shown. Hits are enriched below; roughly 2.4% of the tested compounds scored in any of these assays.
SMILES,PKD1 inh,L929 necroptosis,PERK inhibitor,TNF necrop inh,Redox H2O2 prof,WT yeast gro inh
CCCCn1cnc(C(=O)OCC)c1N,-12.8,x,0.5,2.3,-0.7,1.0
COc1ccc(C(=O)CSc2nnc(CC(=O)Nc3ccccc3OC)n2C)cc1,-6.8,1.6,0.7,2.6,0.1,-6.9
CC1(C)CC(=O)C2=C(C1)Oc1ncn(Cc3ccco3)c(=N)c1C2c1ccccc1 (stereo not drawn),-0.3,-0.6,-1.1,-4.0,1.8,-9.8
CSc1nc(Cl)c(Cc2ccc(OC(C)C)cc2)c(N(C)C)n1,-2.5,-1.0,0.0,-1.8,0.2,63.5*
Cc1nc2ccc(S(=O)(=O)Nc3cccc(-c4nc5cccnc5s4)c3)cc2s1,6.5,x,0.9,-1.4,-0.5,71.5*
CC(C)(C)c1ccc(OCCNC(=S)Nc2ccccc2)cc1,-0.8,10.3,-0.2,-1.2,-0.5,81.8*
CCCCCn1c(N2CCC(Cc3ccccc3)CC2)nc2c1c(=O)[nH]c(=O)n2C,-10.4,-0.6,-1.1,-6.0,-1.0,88.5*
Clc1ccc(-c2n[nH]c3c2CCCC3)cc1,-1.5,6.3,0.2,0.1,0.9,62.1*
CSc1nc(N2CCOCC2)c2ccccc2n1,-2.4,0.0,0.3,-1.5,2.6,13.1
COC(C(=O)NC(C(C)C)C(C)C)c1ccccc1 (stereo not drawn),-6.5,0.9,0.3,2.0,-0.6,-8.3
c1ccc(-c2nc(N3CCCCC3)nc3ccccc23)cc1,-2.5,0.4,-0.1,-1.9,0.8,68.4*
COc1ccc(C(=O)C2CCCN(Cc3cccc4c3OCO4)C2)cc1OC (stereo not drawn),7.7,0.7,0.8,1.8,-0.9,4.0
Cc1cc(C)c(C)c(N=Nc2nc3ccccc3n2C)c1C,-3.8,-0.1,-1.2,-3.9,0.1,84.0*
O=C(Nc1ccc(N2CCCC2)c(Cl)c1)c1ccc([N+](=O)[O-])o1,-1.1,-0.4,-0.1,-11.7,-1.6,86.1*
Cc1cc(C)c(C(=O)/C=C/c2cccc3ccccc23)c(=O)[nH]1,-5.0,30.3,0.0,-7.2,-0.1,-14.9
CC(=O)c1csc(COc2ccc(Cl)cc2)n1,x,0.4,0.7,2.6,x,x
Cc1ccc(NC(=O)c2nc[nH]c2C(=O)N[C@@H](C)c2ccccc2)cc1,-2.4,0.9,-0.1,1.0,0.4,74.3*
O=C(Cn1nnc(-c2ccc(Cl)cc2)n1)NC1CCN(Cc2ccccc2)CC1,-1.2,2.2,1.2,-5.1,1.2,-0.2
N/C(=N\N=C\c1ccc(Br)o1)c1nonc1N,x,2.1,0.7,1.8,x,x
Nc1nn(-c2ccccc2Cl)cc1-c1nn[nH]n1,x,0.2,0.6,1.5,x,x
FC(F)(F)c1cc(-c2ccccc2)nc(NC2CCCC2)n1,-3.6,-0.2,0.1,1.0,0.1,86.0*
Nc1nc(CSc2nnnn2-c2ccccc2)nc(N2CCCc3ccccc32)n1,-9.8,0.3,-0.8,0.6,0.8,59.9*
Cc1cc(C)n(CC(O)Cn2c3ccccc3c3ccccc32)c(=O)n1 (stereo not drawn),1.0,-0.2,-0.4,-1.7,-0.5,6.8
Cc1ccc(S(=O)(=O)Nc2ccc(C(OC(=O)c3ccccc3[N+](=O)[O-])(C(F)(F)F)C(F)(F)F)cc2)cc1,12.2,4.3,-0.3,0.8,-0.3,85.5*
Cc1sc(NC(=O)c2ccccc2)c(C(c2ccccn2)N2CCN(CCO)CC2)c1C (stereo not drawn),8.3,0.6,-0.7,1.3,0.6,8.6
SMILES,PKD1 inh,L929 necroptosis,PERK inhibitor,TNF necrop inh,Redox H2O2 prof,WT yeast gro inh
COc1ccc(-c2nc(C)ncc2N=Nc2ccccc2)cc1,-4.2,-0.1,-0.1,-5.0,1.0,98.5*
COC1(C)CC2C(CC1OC(=O)c1cc([N+](=O)[O-])cc([N+](=O)[O-])c1)C2(C)C (stereo not drawn),3.1,0.7,0.3,0.3,-0.2,75.7*
CCOC(=O)c1cc(-c2ccc3c(c2)OCO3)nc2onc(C)c12,9.5,-0.6,0.7,-3.0,0.0,78.2*
Cc1cnn(C(=S)NCc2ccc(Cl)cc2)c1,-5.2,0.0,-0.1,-0.6,1.4,68.0*
CCCC(=O)Nc1ccc(C=C(C(C)=O)C(C)=O)cc1,x,-1.3,-0.4,-17.8,x,x
Cc1nn(CC(=O)Nc2sc3c(c2C#N)CCC(C(C)(C)C)C3)c(C)c1[N+](=O)[O-] (stereo not drawn),-0.7,2.7,3.0*,0.1,-0.6,57.9
C=CCn1c(SCc2cc(C(C)=O)ccc2OCC)nc2ccccc2c1=O,9.8,0.0,-0.5,-4.9,1.6,-14.4
Cc1nn2c3ccccc3nc2n(Cc2ccccc2)c1=O,-12.4,-1.2,3.1*,-1.8,0.1,x
COc1cccc(-c2nc(N3CCCCC3C)c3ccccc3n2)c1O (stereo not drawn),0.3,1.9,-1.5,-0.6,-0.5,63.5*
Cc1c(C#N)c(=O)c(-[n+]2ccccc2)c([S-])n1-c1ccc(Cl)cc1,x,-0.5,0.3,0.2,x,x
CN(C(=O)c1cccc(COc2ccc(Cl)cc2Cl)c1)c1ccccc1,4.0,x,-0.1,-1.3,-0.2,76.6*
CCC1=NN2C(=N)/C(=C\c3cccn3-c3cccc(Cl)c3)C(=O)N=C2S1,-1.8,2.6,-0.1,1.0,-0.7,61.6*
COc1ccccc1OCCc1nnc(N)s1,-0.1,1.7,3.3*,1.3,0.3,5.3
O=C(Nc1cc([N+](=O)[O-])ccc1Cl)c1ccc2c(c1)OCO2,2.1,0.6,1.8,-1.5,-0.8,6.9
O=C(NCc1nc(-c2ccc(C(F)(F)F)cc2)no1)Nc1cc(Cl)cc(Cl)c1,x,0.2,1.2,-0.9,x,x
COC(=O)CNC(=O)c1cc(-c2ccncc2)nc2c(C)c(Cl)ccc12,-1.6,1.2,-0.4,-1.3,5.7,15.9
Nc1c(-c2ccccc2)c(CSc2nc3ccccc3[nH]2)nn1-c1ccc(Cl)cc1,1.9,0.4,-1.6,4.3,-0.1,71.8*
CCC1=NN2C(=N)/C(=C\c3cccn3-c3ccc(Br)cc3)C(=O)N=C2S1,5.0,2.2,-0.4,0.0,-0.9,23.4
CCOc1ccccc1C(=O)Nc1ccccc1O,8.1,0.7,0.9,-0.8,0.6,51.4
COc1ccc(OCCNC(=S)Nc2cccc3ccccc23)cc1,21.4,-0.4,0.0,-9.1,2.9,60.2*
Cc1ccc(C(C#N)c2ccc3c(C(F)(F)F)cc(C(F)(F)F)nc3n2)cc1 (stereo not drawn),-10.6,1.2,0.5,-2.8,1.3,69.4*
CC(C)c1ccc(NC(=S)N(C)CCc2ccccn2)cc1,1.0,4.4,-1.1,1.2,-0.9,73.9*
Clc1ccc(OCCn2cnc3ccccc32)c(Cl)c1,-6.3,0.4,-0.1,-0.2,-0.3,67.6*
